According to PubChem BioAssay (NCI):
This is part of a sample that, as a whole, favours compounds with a hit. Of some 83,000 tested, about 20% had one in any assay.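 Compound tested at a single concentration for 48 hours in 96-well plates; a percent growth value below 10 was scored as active.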 Calls of active or inactive are those of the source.

Assays:
Experiment in all cases: NCI-60 one-dose screen, 48 h (100 = growth as untreated, 0 = no growth, -100 = all killed)
Conditions in all cases: 10 µM
NCI-H23 lung = test system: NCI-H23 lung
NCI-H226 lung = test system: NCI-H226 lung
NCI-H322M lung = test system: NCI-H322M lung
HOP-62 NSCLC = test system: HOP-62 NSCLC
NCI-H460 lung = test system: NCI-H460 lung
HOP-92 NSCLC = test system: HOP-92 NSCLC
A549/ATCC NSCLC = test system: A549/ATCC NSCLC
786-0 renal = test system: 786-0 renal
COLO 205 colon = test system: COLO 205 colon
NCI-H522 lung = test system: NCI-H522 lung

Measured: growth

CCOC(=O)Nc1nn[nH]n1
inactive: NCI-H23 lung 102% | NCI-H226 lung 107% | NCI-H322M lung 129% | HOP-62 NSCLC 113% | NCI-H460 lung 99.9% | HOP-92 NSCLC 97.3% | A549/ATCC NSCLC 103% | 786-0 renal 105% | COLO 205 colon 107%

CCN=c1cc2sc3cc(NCC)c(C)cc3nc-2cc1C
inactive: NCI-H226 lung 64.2% | NCI-H322M lung 27.3% | HOP-62 NSCLC 29.4% | HOP-92 NSCLC 16.3% | 786-0 renal 46.3%
active: NCI-H23 lung 5.46% | NCI-H460 lung 1.61% | A549/ATCC NSCLC -40.3% | COLO 205 colon -25.8%

O=c1cc2oc3cc(O)c(O)cc3c(-c3ccccc3O)c-2cc1O
active: HOP-92 NSCLC 7.48%
inactive: NCI-H23 lung 82.4% | NCI-H226 lung 87% | NCI-H322M lung 57.5% | HOP-62 NSCLC 63% | NCI-H460 lung 96% | NCI-H522 lung 66.8% | 786-0 renal 57.2% | COLO 205 colon 126%

O=c1[nH]c(O)c(/C=C2/C=Nc3ccccc32)[nH]1
inactive: NCI-H23 lung 101% | NCI-H226 lung 92.1% | NCI-H322M lung 107% | HOP-62 NSCLC 99.4% | NCI-H460 lung 99.3% | HOP-92 NSCLC 84.5% | A549/ATCC NSCLC 91.3% | 786-0 renal 107% | COLO 205 colon 101%

O=C(Cc1nc2ccc([N+](=O)[O-])cc2nc1CC(=O)c1cccnc1)c1cccnc1
inactive: NCI-H23 lung 52.7% | NCI-H226 lung 52.2% | NCI-H322M lung 51% | HOP-62 NSCLC 25.6% | NCI-H460 lung 48.1% | HOP-92 NSCLC 69.8% | NCI-H522 lung 18.5% | 786-0 renal 15.8% | COLO 205 colon 121%

Nc1ccc(N=Nc2ccc(S(=O)(=O)O)cc2)c2ccccc12
inactive: NCI-H23 lung 86.2% | NCI-H226 lung 87% | NCI-H322M lung 91.8% | HOP-62 NSCLC 63.7% | NCI-H460 lung 94.8% | HOP-92 NSCLC 76.9% | NCI-H522 lung 95.7% | 786-0 renal 106% | COLO 205 colon 90.7%

CC(CN1CCCCC1)NC(=O)c1scnc1-c1ccccc1 (centres undefined)
inactive: NCI-H23 lung 101% | NCI-H226 lung 108% | NCI-H322M lung 95.6% | HOP-62 NSCLC 100% | NCI-H460 lung 111% | HOP-92 NSCLC 91.9% | A549/ATCC NSCLC 96.8% | 786-0 renal 102% | COLO 205 colon 104%

Nc1ccc(NC(=O)c2cccc(N)c2)cc1
inactive: NCI-H23 lung 96.7% | NCI-H226 lung 99.1% | NCI-H322M lung 95.2% | HOP-62 NSCLC 86.5% | NCI-H460 lung 101% | HOP-92 NSCLC 81.1% | A549/ATCC NSCLC 47.6% | 786-0 renal 101% | COLO 205 colon 114%

CCOC(=O)C1=C(Nc2ccc(Br)cc2)C(=O)N(CC)C1
inactive: NCI-H23 lung 98.8% | NCI-H226 lung 86.3% | NCI-H322M lung 95.6% | HOP-62 NSCLC 85.9% | NCI-H460 lung 107% | HOP-92 NSCLC 48.3% | A549/ATCC NSCLC 98.8% | 786-0 renal 91.4% | COLO 205 colon 108%

CN(C)c1ccc(C(c2ccc(O)cc2)c2ccc(N(C)C)cc2)cc1
inactive: NCI-H23 lung 104% | NCI-H226 lung 92.9% | NCI-H322M lung 98.4% | HOP-62 NSCLC 99.7% | NCI-H460 lung 98.6% | HOP-92 NSCLC 90.9% | NCI-H522 lung 81.1% | 786-0 renal 105% | COLO 205 colon 101%

Oc1ccc(Cc2ccccc2)c2cccnc12
inactive: NCI-H226 lung 75.7% | HOP-62 NSCLC 18.3% | A549/ATCC NSCLC 16.2% | COLO 205 colon 96.5%
active: NCI-H23 lung 7.91% | NCI-H322M lung -2.54% | NCI-H460 lung 0.164% | HOP-92 NSCLC -0.901% | 786-0 renal -1.42%

O=C(NCc1ccco1)Nc1c(Cl)cc(Cl)cc1Cl
inactive: NCI-H23 lung 104% | NCI-H226 lung 99.6% | NCI-H322M lung 106% | HOP-62 NSCLC 97.3% | NCI-H460 lung 103% | HOP-92 NSCLC 79.6% | A549/ATCC NSCLC 102% | 786-0 renal 97.2% | COLO 205 colon 107%

O=C(Nc1ccccc1C(=O)NCC1CC1)c1cccs1
inactive: NCI-H23 lung 109% | NCI-H226 lung 88.1% | NCI-H322M lung 126% | HOP-62 NSCLC 103% | NCI-H460 lung 105% | HOP-92 NSCLC 71.6% | A549/ATCC NSCLC 102% | 786-0 renal 101% | COLO 205 colon 116%

C[N+](C)(C)C(=O)c1ccccc1
inactive: NCI-H23 lung 99.5% | NCI-H226 lung 102% | NCI-H322M lung 118% | HOP-62 NSCLC 101% | NCI-H460 lung 119% | HOP-92 NSCLC 102% | A549/ATCC NSCLC 101% | 786-0 renal 109% | COLO 205 colon 109%

Cc1cc2nc(CC(=O)c3cccc([N+](=O)[O-])c3)c(=O)[nH]c2cc1C
inactive: NCI-H23 lung 80.3% | NCI-H226 lung 90.7% | NCI-H322M lung 93.8% | HOP-62 NSCLC 101% | NCI-H460 lung 87.6% | HOP-92 NSCLC 74.9% | NCI-H522 lung 70.4% | 786-0 renal 85.5% | COLO 205 colon 110%

CC(C(=O)O)(C1CCCCC1)C1(O)CCCCC1 (centres undefined)
inactive: NCI-H23 lung 103% | NCI-H226 lung 102% | NCI-H322M lung 101% | HOP-62 NSCLC 96.4% | NCI-H460 lung 105% | HOP-92 NSCLC 104% | A549/ATCC NSCLC 106% | 786-0 renal 98.9% | COLO 205 colon 104%
